{"source": "PubChem BioAssay (NCATS)", "key": {"[1]": {"assay": "qHTS Assay for Identifying Gametocytocidal Compounds (AID 743244); note: potency is the fitted concentration of half-maximal effect;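 for max response: actives lower the fluorescent signal which means gametocytes are killed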", "details": "P. falciparum 3D7 stage III-V gametocytes, alamarBlue, 72 h; max response: stronger effect = lower value", "procedure,_shortened": "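A resazurin-based viability read-out was applied to mature P. falciparum gametocytes: 72 h compound treatment, then 24 h dye incubation, with falling fluorescence signalling gametocytocidal effect.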"}, "[2]": {"assay": "qHTS assay for measurement of the activity of small molecule inhibitors on Zika virus induced Caspase-3 activity in human iPSC derived neural progenitor cells (hNPCs) (AID 1224857); note: nearly all actives have a fitted effect of over 65% in size; note: potency is the fitted concentration of half-maximal effect", "procedure,_shortened": "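Quantitative HTS format: human iPSC neural progenitors, 1 h compound pretreatment, ZIKV 2 FFU/cell for 6 h at 37 C. Percent inhibition derived from luminescent caspase-3/7 signal between uninfected and infected controls.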"}, "[3]": {"assay": "qHTS profiling for inhibitors of Plasmodium falciparum (3D7) proliferation (AID 743322)", "details": "P. falciparum 3D7 proliferation; at 28.7 µM (top of the series) unless noted", "procedure,_shortened": "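Erythrocytes infected with P. falciparum (0.3% parasitemia, 2.5% hematocrit) incubated with compounds 72 h at 37 C, 5% CO2. Lysis with saponin/Triton buffer containing SYBR Green I, overnight at room temperature in the dark; DNA fluorescence (485/535 nm) normalised to 0.29 uM artemisinin and DMSO.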"}, "[4]": {"assay": "qHTS profiling for inhibitors of Plasmodium falciparum (DD2) proliferation (AID 743323; call rule not given here)", "details": "lower = more inhibition; at 28.7 µM (top of the series) unless noted", "procedure,_shortened": "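Parasite DNA quantified by SYBR Green fluorescence (ex 485, em 535 nm) after saponin/Triton lysis and overnight dark incubation. Cultures: 0.3% parasitemia, 2.5% hematocrit, 72 h, 37 C; data scaled between DMSO and 0.29 uM artemisinin.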"}, "[5]": {"assay": "qHTS profiling for inhibitors of Plasmodium falciparum (HB3) proliferation (AID 743324)", "details": "Plasmodium falciparum HB3 blood-stage proliferation; at 28.7 µM (top of the series) unless noted", "procedure,_shortened": "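P. falciparum HB3 grown in erythrocytes (0.3% parasitemia, 2.5% hematocrit final) with compound for 72 h at 37 C, 5% CO2. Parasite DNA detected by SYBR Green after saponin/triton lysis overnight; normalized to 0.29 uM artemisinin and DMSO.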"}, "[6]": {"target": "T1, Hexokinase-4 (Homo sapiens) + Glucokinase regulatory protein (Homo sapiens) (UniProt P35557+Q14397)", "T1 sequence (P35557 whole entry, looked up)": "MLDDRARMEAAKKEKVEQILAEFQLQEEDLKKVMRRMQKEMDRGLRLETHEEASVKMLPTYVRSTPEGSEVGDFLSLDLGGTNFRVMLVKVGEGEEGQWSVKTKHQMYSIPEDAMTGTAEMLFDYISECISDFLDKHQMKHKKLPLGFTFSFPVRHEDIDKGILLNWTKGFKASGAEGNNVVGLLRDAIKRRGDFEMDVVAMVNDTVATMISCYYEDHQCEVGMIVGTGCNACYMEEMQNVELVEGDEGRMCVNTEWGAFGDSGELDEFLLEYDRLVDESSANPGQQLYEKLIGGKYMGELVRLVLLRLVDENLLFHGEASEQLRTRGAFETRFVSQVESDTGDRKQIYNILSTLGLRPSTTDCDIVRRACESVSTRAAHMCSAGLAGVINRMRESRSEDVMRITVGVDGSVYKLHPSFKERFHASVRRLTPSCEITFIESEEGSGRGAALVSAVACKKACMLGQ", "T1 sequence (Q14397 whole entry, looked up)": "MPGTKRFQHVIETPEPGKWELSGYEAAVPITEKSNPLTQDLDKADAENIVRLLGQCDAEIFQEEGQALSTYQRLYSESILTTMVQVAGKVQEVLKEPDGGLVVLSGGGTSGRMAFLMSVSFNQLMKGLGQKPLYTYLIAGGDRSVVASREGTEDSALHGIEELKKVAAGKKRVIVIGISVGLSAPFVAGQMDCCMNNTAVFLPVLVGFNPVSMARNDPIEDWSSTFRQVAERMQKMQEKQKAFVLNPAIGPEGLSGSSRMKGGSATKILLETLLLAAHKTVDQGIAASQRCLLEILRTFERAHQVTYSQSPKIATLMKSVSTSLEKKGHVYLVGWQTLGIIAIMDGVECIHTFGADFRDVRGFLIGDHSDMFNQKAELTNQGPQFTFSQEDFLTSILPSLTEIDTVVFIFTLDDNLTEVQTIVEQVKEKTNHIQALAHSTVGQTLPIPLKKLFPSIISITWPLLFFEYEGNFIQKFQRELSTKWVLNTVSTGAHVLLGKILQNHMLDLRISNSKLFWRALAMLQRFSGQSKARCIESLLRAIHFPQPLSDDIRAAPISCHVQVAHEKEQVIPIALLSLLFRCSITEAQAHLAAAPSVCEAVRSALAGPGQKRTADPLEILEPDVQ", "assay": "qHTS assay for inhibitors of recombinant human GCK-GKRP interaction: Diaphorase-coupled assay (AID 743205)", "procedure,_shortened": "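A kinetic fluorescence read (Ex 525/Em 590 nm, every minute for 30 minutes) tracked resorufin from a G6PDH-diaphorase coupled GCK reaction. It contained 10 nM GST-GCK, 10 nM FLAG-GKRP, 5 mM glucose, 0.4 mM ATP in Hepes pH 7.6. Normalized to with/without-enzyme DMSO controls.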"}, "[7]": {"target": "T1, Hexokinase-4 (Homo sapiens) + Glucokinase regulatory protein (Homo sapiens)", "assay": "qHTS assay for inhibitors of recombinant human GCK-GKRP interaction: ADP-Glo assay (AID 743206)", "procedure,_shortened": "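GST-GCK and FLAG-GKRP (15 nM each in the dispensed mix, with 2 uM S6P) react with 0.4 mM ATP and 5 mM glucose (final) in Hepes pH 7.6 for 60 min at room temperature. ADP is measured by ADP-Glo luminescence.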"}, "[8]": {"target": "T1, Hexokinase-4 (Homo sapiens) + Glucokinase regulatory protein (Homo sapiens)", "assay": "qHTS assay for inhibitors of recombinant human GCK-GKRP interaction: HTRF assay (AID 743207)", "procedure,_shortened": "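After 60 min equilibration at room temperature with anti-FLAG XL665 and anti-GST antibodies, FRET ratio (665/615 nm, excitation 320 nm) was read. Proteins: GST-GCK and FLAG-GKRP, each 5 nM, plus 2 uM S6P, pH 7.1 buffer; GCK-free wells define minimum signal.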"}, "[9]": {"assay": "qHTS for Activators of Parkin Expression: LOPAC Validation Assay (FLuc Reporter) (AID 720573)", "procedure,_shortened": "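FLuc signal from Parkin-promoter coincidence reporter neuronal cells, normalized to DMSO and positive control (100%). Cells (1,500/well) pre-incubated 24 h, then exposed to LOPAC compounds in 7-point dose response for 24 h at 37 C, 5% CO2.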"}, "[10]": {"assay": "qHTS assay for measurement of the activity of small molecule inhibitors on Zika virus induced Caspase-3 activity in human astrocytoma cells (AID 1224859)", "procedure,_shortened": "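Readout is luminescence from Caspase-Glo 3/7 added after a 6 h ZIKV infection (2 FFU/cell) of compound-pretreated (1 h) SNB-19 cells; data expressed as % inhibition versus uninfected and infected wells.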"}, "[11]": {"assay": "qHTS assay to identify small molecule inhibitors of chordoma cells - UCH-2 (AID 1259356)"}, "[12]": {"assay": "qHTS assay to identify small molecule inhibitors of chordoma cells - UCH-1 (AID 1259355); note: nearly all actives have a fitted effect of over 55% in size", "procedure,_shortened": "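Luminescent ATP read-out (CellTiter-Glo, 30min at room temperature) measured viability of UCH-1 cells exposed for 48hr to test drugs at 15 concentrations, co-dosed with a five-agent combination of auranofin, camptothecin, doxorubicin, rubitecan and topotecan.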"}}, "note": "Several values for one entry are separate records, joined by “and”; a condition that tells them apart may be missing. Equal values may be shown once. Results filed as inconclusive are left out. A call without a number means that no potency is given here. Activity calls are given as the source filed them. Unless noted, calls come from the whole dose curve; as a rule, active = well fitted curve in the direction sought with a large enough effect; inconclusive = small, poorly fitted or top-dose-only effect, or another doubt; inactive = no such curve, though single readings can be large; an effect the other way counts as inactive or inconclusive.", "data": [{"smiles": "Cc1ccc(O)c(-n2nc3ccccc3n2)c1", "values": [{"measurement": "max response", "setting": "[1]", "result": "-7.72% (inactive)"}, {"measurement": "Potency", "setting": "[2]", "result": "inactive"}]}, {"smiles": "O=C(Nc1ccc(C(=O)O)c(O)c1)c1ccccc1", "values": [{"measurement": "max response", "setting": "[1]", "result": "3.53% (inactive)"}, {"measurement": "Potency", "setting": "[2]", "result": "inactive"}]}, {"smiles": "NC(=O)C(c1ccccc1)(c1ccccc1)[C@@H]1CCN(CCc2ccc3c(c2)CCO3)C1", "values": [{"measurement": "max response", "setting": "[1]", "result": "-5.51% (inactive)"}, {"measurement": "Potency", "setting": "[2]", "result": "inactive"}]}, {"smiles": "C=CCc1cccc(/C=N/NC(=O)CN2CCN(Cc3ccccc3)CC2)c1O", "values": [{"measurement": "Potency", "setting": "[1]", "result": "29.6 µM (active)"}, {"measurement": "remaining parasite growth % (stronger effect = lower value)", "setting": "[3]", "result": 16.2, "unit": "%"}, {"measurement": "activity, percent of control", "setting": "[4]", "result": 11.8, "unit": "%"}, {"measurement": "remaining proliferation (% of control), lower = more inhibition", "setting": "[5]", "result": 9.08, "unit": "%"}, {"measurement": "Potency", "setting": "[2]", "result": "inactive"}]}, {"smiles": "Oc1cc(O)cc(/C=C/c2ccc(O)c(O)c2)c1", "values": [{"measurement": "outcome", "setting": "[6]", "result": "inactive"}, {"measurement": "Potency", "setting": "[7]", "result": "inactive"}, {"measurement": "max response", "setting": "[1]", "result": "42.8% (inactive)"}, {"measurement": "Potency", "setting": "[2]", "result": "7.94 µM (active)"}]}, {"smiles": "Cn1ncc(S(=O)(=O)Cc2ccccc2)c(Br)c1=O", "values": [{"measurement": "outcome", "setting": "[6]", "result": "inactive"}, {"measurement": "Potency", "setting": "[7]", "result": "inactive"}, {"measurement": "Potency", "setting": "[8]", "result": "inactive"}, {"measurement": "max response", "setting": "[1]", "result": "25.3% (inactive)"}, {"measurement": "Potency", "setting": "[2]", "result": "inactive"}]}, {"smiles": "O=C(O)Cc1cccc(-c2cc(CCCCCCc3ccc(O[C@H]4O[C@H](CO)[C@@H](O)[C@H](O)[C@@H]4O)c(-c4cccc(CC(=O)O)c4)c3)ccc2O[C@H]2O[C@H](CO)[C@@H](O)[C@H](O)[C@@H]2O)c1", "values": [{"measurement": "max response", "setting": "[1]", "result": "36.1% (inactive)"}, {"measurement": "activity change, negative = inhibition", "setting": "[2]", "result": "14.4% [at 0.568 µM] (inactive)"}]}, {"smiles": "CC(COc1ccc(/C=C/c2ccccc2)cc1)[N+](C)(C)C", "note": "(centres undefined)", "values": [{"measurement": "Potency", "setting": "[9]", "result": "inactive"}, {"measurement": "outcome", "setting": "[6]", "result": "inactive"}, {"measurement": "Potency", "setting": "[7]", "result": "inactive"}, {"measurement": "Potency", "setting": "[8]", "result": "inactive"}, {"measurement": "Potency", "setting": "[10]", "result": "inactive"}]}, {"smiles": "CCOc1ccc2nc(S(N)(=O)=O)sc2c1", "values": [{"measurement": "max response", "setting": "[1]", "result": "10.4% (inactive)"}, {"measurement": "Potency", "setting": "[10]", "result": "inactive"}, {"measurement": "Potency", "setting": "[11]", "result": "inactive"}]}, {"smiles": "CCCCCCCCCCCC(=O)[O][Sn]([CH2]CCC)([CH2]CCC)[O]C(=O)CCCCCCCCCCC", "values": [{"measurement": "max response", "setting": "[1]", "result": "-1.72% (inactive)"}, {"measurement": "Potency", "setting": "[10]", "result": "inactive"}, {"measurement": "Potency", "setting": "[11]", "result": "inactive"}]}, {"smiles": "O=C(/C=C/c1ccccc1)NCCO", "values": [{"measurement": "max response", "setting": "[1]", "result": "7.68% (inactive)"}, {"measurement": "Potency", "setting": "[10]", "result": "inactive"}, {"measurement": "Potency", "setting": "[11]", "result": "inactive"}]}, {"smiles": "[O-][n+]1ccccc1SSc1cccc[n+]1[O-]", "values": [{"measurement": "Potency", "setting": "[1]", "result": "0.148 µM (active)"}, {"measurement": "Potency", "setting": "[10]", "result": "inactive"}, {"measurement": "Potency", "setting": "[11]", "result": "inactive"}]}, {"smiles": "CCOC(=O)c1ccccc1O", "values": [{"measurement": "max response", "setting": "[1]", "result": "-3.35% (inactive) and 9.79% (inactive)"}, {"measurement": "Potency", "setting": "[10]", "result": "inactive"}, {"measurement": "Potency", "setting": "[12]", "result": "inactive"}]}, {"smiles": "COc1cc2nc(N3CCN(C(=O)OCc4ccccc4)C(C(=O)NC(C)(C)C)C3)nc(N)c2cc1OC", "note": "(centres undefined)", "values": [{"measurement": "Potency", "setting": "[9]", "result": "inactive"}, {"measurement": "outcome", "setting": "[6]", "result": "inactive"}, {"measurement": "Potency", "setting": "[7]", "result": "inactive"}, {"measurement": "Potency", "setting": "[8]", "result": "inactive"}, {"measurement": "Potency", "setting": "[10]", "result": "inactive"}]}, {"smiles": "CCC1C(=O)OCC1Cc1cncn1C", "note": "(centres undefined)", "values": [{"measurement": "Potency", "setting": "[9]", "result": "inactive"}, {"measurement": "outcome", "setting": "[6]", "result": "inactive"}, {"measurement": "Potency", "setting": "[7]", "result": "inactive"}, {"measurement": "max response", "setting": "[1]", "result": "-1.02% (inactive) and -1.03% (inactive) and -9.17% (inactive)"}, {"measurement": "Potency", "setting": "[10]", "result": "inactive"}, {"measurement": "Potency", "setting": "[11]", "result": "inactive"}]}, {"smiles": "Cc1nc2ccccc2n1Cc1ccc(Cl)cc1", "values": [{"measurement": "max response", "setting": "[1]", "result": "3.69% (inactive)"}, {"measurement": "Potency", "setting": "[10]", "result": "inactive"}, {"measurement": "Potency", "setting": "[12]", "result": "inactive"}, {"measurement": "Potency", "setting": "[11]", "result": "inactive"}]}, {"smiles": "O=P(O)(O)C(Cl)(Cl)P(=O)(O)O", "values": [{"measurement": "Potency", "setting": "[9]", "result": "inactive"}, {"measurement": "outcome", "setting": "[6]", "result": "inactive"}, {"measurement": "Potency", "setting": "[7]", "result": "inactive"}, {"measurement": "Potency", "setting": "[8]", "result": "inactive"}, {"measurement": "Potency", "setting": "[10]", "result": "inactive"}]}, {"smiles": "C[N+](C)(C)CCOP(=O)(O)OP(=O)([O-])OC[C@H]1O[C@@H](n2ccc(N)nc2=O)[C@H](O)[C@@H]1O", "values": [{"measurement": "Potency", "setting": "[9]", "result": "inactive"}, {"measurement": "outcome", "setting": "[6]", "result": "inactive"}, {"measurement": "Potency", "setting": "[7]", "result": "inactive"}, {"measurement": "Potency", "setting": "[8]", "result": "inactive"}, {"measurement": "max response", "setting": "[1]", "result": "1.57% (inactive) and 1.8% (inactive) and 27.7% (inactive)"}, {"measurement": "Potency", "setting": "[10]", "result": "inactive"}, {"measurement": "Potency", "setting": "[11]", "result": "inactive"}]}]}
